These results are taken from PubChem BioAssay (NCI).

“And” between values parts separate entries of the source, which are not always exact repeats. Identical values can stand only once. The panel holds about 83,000 compounds, 20% with a hit somewhere; the sample as a whole holds those more often.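 Method: cells in 96-well plates; compound added at one concentration; 48 h incubation; percent growth measured; values under 10 scored active.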 Unmarked numbers belong to inactive results. The source made the active and inactive calls.

In this assay the test system is HL-60(TB) leukemia. In words: NCI-60 one-dose screen, 48 h (100 = growth as untreated, 0 = no growth, -100 = all killed). The settings on record: 10 µM unless noted.
Regarding `Nc1ccc(S(=O)(=O)c2ccc(Cl)cc2)cc1`, the growth was 100%. Turning to `c1ccc(OCC[P+](c2ccccc2)(c2ccccc2)c2ccccc2)cc1`, the growth is -19.4% (active). Take `O=C(N/N=C/c1ccc(F)cc1)c1ccc(C(F)(F)F)nc1Nc1cccc(C(F)(F)F)c1`: the growth was -37.2% (active).

Take `CCCCC(N)(C(=O)O)C1CCCC1` (stereo not given): the growth is 132%. With `CC(=O)NCC(=O)c1ccc([N+](=O)[O-])cc1`, the growth is 103%. `Cn1cccc1C(=O)C1C(c2cccc([N+](=O)[O-])c2)C2C3CCCCC3CN2C12C(=O)Nc1ccc(Cl)cc12` (stereo not given): the growth is 17.8%.

On to `COc1ccc(C2NC(=O)C(C#N)c3c2sc2c(F)cccc32)cc1` (stereo not given), for which the growth is 10.5%. On to `O=c1c2sc3ncccc3c2nnn1-c1ccccc1`, for which the growth was 106%. For `COc1ccc(C2c3sc4c(F)cccc4c3Oc3nc[nH]c(=O)c32)cc1` (stereo not given), the growth was -44.6% (active). Take `O=C1/C(=C/c2ccc3cccc(Cl)c3n2)SC(=S)N1CCc1ccc(O)cc1`: the growth is 32.4%. As to `CN1C(=O)N(C)C2C1NN=c1s/c(=C\c3cccnc3)c(=O)n12` (stereo not given), the growth was 82.7%. With `N#Cc1c(O)c2c(c(O)c1C#N)C(=O)c1ccccc1C2=O`, the growth is -38.1% (active). Under `C#C[C@]1(O)CC[C@H]2[C@@H]3CC=C4c5nc(Nc6ccc(OC)cc6OC)sc5CC[C@]4(C)[C@H]3CC[C@@]21C` stands 17.9%; under `CCOC(=O)Nc1ccc2c(c1)/C(=N\NC(N)=S)c1ccccc1-2`, 55.4% and 78.8%. Take `OC(COc1ccccc1Cl)COc1ccccc1Cl`: the growth was 94.3%. For `COc1ccccc1C(C)=O`, the growth was 105% and 102%.

As for `CC(=O)Nc1ccc2c(c1)c(NC(C)=O)nn2C(=O)Nc1ccc(Cc2ccccc2)cc1`, the growth is 93.1%. Take `COc1cc(-c2c3c(c(Br)n2Cc2ccccc2)-c2nc(N)sc2CC3)cc(OC)c1OC`: the growth was 68.4%. As for `O=C(O)c1[nH]c(=O)[nH]c(=O)c1[N+](=O)[O-]`, the growth was 127%. As for `COc1ccc(OC)c(Nc2nc(-c3c(C)nc4sccn34)cs2)c1`, the growth is 67.9%. Consider `CS(=O)(=O)Nc1cc(-c2ccc3ncnc(Nc4ccc5c(cnn5Cc5cccc(F)c5)c4)c3c2)cnc1Cl`, for which the growth is -23.9% (active).

On to `CS(=O)(=O)Nc1ccc(Nc2c3ccccc3nc3cc([N+](=O)[O-])ccc23)cc1`, for which the growth is -8.01% (active). Regarding `COc1ccc(COC=O)cc1`, the growth is 103%.

With `COc1ccc(NS(=O)(=O)N2CCCCC2)cc1`, the growth was 115%. Under `CCOC(=O)c1cc2c(=O)oc3ccccc3c2oc1=O` stands 106%.
